Results on six compounds are retold here after PubChem BioAssay (EPA / NIEHS).

Assay [1] addresses Bile acid receptor (Homo sapiens) (UniProt Q96RI1). Nature of the assay: OT_FXR_FXRSRC1_0480: Odyssey Thera (OT) 8-hour HEK293T Protein-Complementation Assay for Farnesoid X receptor/SRC-1 Co-activator (AID 2283383). In a few lines: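 PCA, HEK293T, 8 h compound exposure; FXR–SRC-1 binding reconstitutes split reporter; fluorescence intensity; positive-direction fit vs DMSO.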
For assay [2] the target is unchanged. Nature of the assay: OT_FXR_FXRSRC1_1440: Odyssey Thera (OT) 24-hour HEK293T Protein-Complementation Assay for Farnesoid X receptor/SRC-1 Co-activator (AID 2283384). A digest of the protocol:
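Measures ligand-driven FXR–SRC-1 co-activator recruitment in HEK293T via fragment complementation, fluorescence intensity at 24 h. DMSO served as negative control and baseline for gain-of-signal fitting.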

In assay [3] the target is Retinoic acid receptor RXR-alpha (Homo sapiens) (UniProt P19793). The assay is described as follows: OT_NURR1_NURR1RXRa_0480: Odyssey Thera (OT) 8-hour HEK293T Protein Complementation Assay for Nurr1/retinoid X receptor (RXR) (AID 2283385). In a few lines:
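Interaction of bait and prey reconstitutes a functional reporter, whose fluorescence was measured in HEK293T cells dosed with compound for 8 hours. Signal gain relative to DMSO defined the single endpoint.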

Assay [4] has the same target. The assay is described as follows: OT_NURR1_NURR1RXRa_1440: Odyssey Thera (OT) 24-hour HEK293T Protein Complementation Assay for Nurr1/retinoid X receptor (RXR) (AID 2283386). A digest of the protocol:
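Steps: fragment-tagged Nurr1 and RXRα expressed in HEK293T; compounds added; after 24 h, complemented reporter quantified by fluorescence intensity; signal increase over DMSO fitted as the single endpoint.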

The target of assay [5] is Peroxisome proliferator-activated receptor gamma (Homo sapiens) (UniProt P37231). Nature of the assay: OT_PPARg_PPARgSRC1_0480: Odyssey Thera (OT) 8-hour Protein-Complementation Assay for Peroxisome Proliferator-activated Receptor Gamma / SRC-1 Co-activator (AID 2283387).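 Note: nuclear to cytoplasmic split Venus YFP fluorescence ratio reporting PPARg SRC-1 interaction.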 A digest of the protocol:
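HEK293T transiently transfected with PPARg and SRC-1 fused to Venus YFP fragments, compounds 8 h at 37C. Fixed, Draq5-stained cells imaged; nuclear/cytoplasmic 488 nm fluorescence ratio over at least 350 cells per image; gain fitted versus DMSO.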

Assay [6] shares this target. Nature of the assay: OT_PPARg_PPARgSRC1_1440: Odyssey Thera (OT) 24-hour Protein-Complementation Assay for Peroxisome Proliferator-activated Receptor Gamma/ SRC-1 Co-activator (AID 2283388). In a few lines: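 Transient HEK293T, YFP fragments 1-158/159-239 (mutant IFP1/IFP2) fused to PPARg/SRC-1; 24 h dosing; fix 4% formaldehyde, Draq5; Opera imaging 488/635 nm; N/C ratio, gain vs DMSO.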

Assay [7] can be described thus: CEETOX_H295R_11DCORT: CeeTox H295R High-throughput Steroidogenesis Assay for 11-Deoxycortisol (11DCORT) (AID 2283432; active = hit-call score of the fitted dose curve at least 0.9, where 1 is the maximum; inactive = score below 0.9;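 for AC50: human adrenal H295R cells prestimulated with 10 µM forskolin for 48 h; 11-deoxycortisol secreted into the medium measured by LC-MS/MS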). The settings on record: actives raise or lower the signal. In a few lines: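 H295R cells prestimulated 48 h with 10 uM forskolin, then exposed 48 h to chemical in 0.1% DMSO. 11-Deoxycortisol in medium quantified by HPLC-MS/MS after MTBE extraction; bidirectional fit versus DMSO. MTT viability read in same wells.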

Assay [8] in a line: CEETOX_H295R_OHPREG: CeeTox H295R High-throughput Steroidogenesis Assay for OH-Pregnenolone (OHPREG) (AID 2283434; active = hit-call score of the fitted dose curve at least 0.9, where 1 is the maximum; inactive = score below 0.9). The following applies: actives raise or lower the signal. In a few lines: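 Readout: HPLC-MS/MS of 17alpha-hydroxypregnenolone in medium after 48 h chemical exposure of H295R cells pretreated with forskolin. Values fitted bidirectionally relative to DMSO; chemicals reducing viability to 20–70% were retested after 10-fold dilution.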

Assay [9] in a line: CEETOX_H295R_OHPROG: CeeTox H295R High-throughput Steroidogenesis Assay for OH-Progesterone (OHPROG) (AID 2283435; active = hit-call score of the fitted dose curve at least 0.9, where 1 is the maximum; inactive = score below 0.9;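 for AC50: human adrenal H295R cells primed 48 h with 10 µM forskolin; 17alpha-hydroxyprogesterone secreted into medium measured by HPLC-MS/MS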). The settings on record: actives raise or lower the signal. A digest of the protocol:
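Steps: seed H295R cells and adhere overnight; stimulate with 10 uM forskolin for 48 h; replace with chemical-containing medium (0.1% DMSO) for 48 h; extract medium with MTBE; quantify 17alpha-hydroxyprogesterone by reverse-phase C18 HPLC-MS/MS against a 7-point curve.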

Assay [10] in a line: CEETOX_H295R_ANDR: CeeTox H295R High-throughput Steroidogenesis Assay for Androstenedione (ANDR) (AID 2283436; active = hit-call score of the fitted dose curve at least 0.9, where 1 is the maximum; inactive = score below 0.9;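 note: human H295R adrenal cells exposed for 48 h with androstenedione measured in medium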). The settings on record: actives raise or lower the signal. A digest of the protocol:
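Steroidogenesis in H295R adrenal cells after 48 h dosing; androstenedione quantified by LC-MS/MS, with DMSO as negative control and baseline for bidirectional curve fitting.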

Assay [11] can be described thus: CEETOX_H295R_CORTIC: CeeTox H295R High-throughput Steroidogenesis Assay for Corticosterone (CORTIC) (AID 2283437; active = hit-call score of the fitted dose curve at least 0.9, where 1 is the maximum; inactive = score below 0.9;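 note: corticosterone secreted into medium quantified by mass spectrometry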). The following applies: actives raise or lower the signal. In a few lines:
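Steps: seed H295R, adhere overnight; 10 uM forskolin 48 h; replace with chemical (0.1% DMSO) 48 h; extract medium with MTBE; quantify corticosterone by HPLC-MS/MS; score bidirectionally vs DMSO.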

Assay [12] in a line: CEETOX_H295R_CORTISOL: CeeTox H295R High-throughput Steroidogenesis Assay for Cortisol (AID 2283438; active = hit-call score of the fitted dose curve at least 0.9, where 1 is the maximum; inactive = score below 0.9). The settings on record: actives raise or lower the signal. A digest of the protocol: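 Cortisol synthesis by H295R cells is measured 48 h after chemical dosing, following a 48 h stimulation with 10 uM forskolin. Hormone is extracted and quantified by HPLC-MS/MS, and activity is fitted bidirectionally against the DMSO control.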

A short description of assay [13]: CEETOX_H295R_DOC: CeeTox H295R High-throughput Steroidogenesis Assay for DOC (AID 2283439; active = hit-call score of the fitted dose curve at least 0.9, where 1 is the maximum; inactive = score below 0.9). The following applies: actives raise or lower the signal. In a few lines: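 Steps: seed H295R, adhere overnight; 10 uM forskolin 48 h; replace with chemical medium (0.1% DMSO) 48 h; collect medium, MTBE extraction, HPLC-MS/MS for DOC. Viability then checked by MTT; cytotoxic chemicals diluted until viability ≥70%.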

Assay [14] in a line: CEETOX_H295R_ESTRADIOL: CeeTox H295R High-throughput Steroidogenesis Assay for Estradiol (AID 2283440; active = hit-call score of the fitted dose curve at least 0.9, where 1 is the maximum; inactive = score below 0.9;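 note: estradiol secreted into medium quantified by LC-MS/MS after dansyl derivatisation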). The settings on record: actives raise or lower the signal. A digest of the protocol:
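Following OECD 456 with minor changes, H295R cells received 10 uM forskolin for 48 h and then test chemical for 48 h. Hormone output was read by HPLC-MS/MS, with cytotoxic concentrations diluted until MTT viability reached ≥70%.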

Assay [15] in a line: CEETOX_H295R_ESTRONE: CeeTox H295R High-throughput Steroidogenesis Assay for Estrone (AID 2283441; active = hit-call score of the fitted dose curve at least 0.9, where 1 is the maximum; inactive = score below 0.9). The settings on record: actives raise or lower the signal. In a few lines: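 Estrone secreted into medium quantified by LC-MS/MS after dansyl chloride derivatization, following 48 h chemical exposure (0.1% DMSO final) of forskolin-prestimulated (10 uM, 48 h) H295R cells; gain or loss fitted against DMSO; MTT viability in same wells.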

Assay [16] can be described thus: CEETOX_H295R_PROG: CeeTox H295R High-throughput Steroidogenesis Assay for Progesterone (PROG) (AID 2283442; active = hit-call score of the fitted dose curve at least 0.9, where 1 is the maximum; inactive = score below 0.9;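 for AC50: human H295R adrenal cells primed with 10 µM forskolin before dosing; progesterone secreted into medium by H295R cells measured by HPLC-MS/MS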). The settings on record: actives raise or lower the signal. In a few lines:
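Adrenal H295R line, forskolin-stimulated (10 uM, 48 h) before dosing. 48 h exposure, 0.1% DMSO vehicle. Secreted progesterone by reverse-phase HPLC with ESI+ MS/MS quantification; DMSO-normalised bidirectional curve fit.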

Read-out in assay [17]: Tumor necrosis factor receptor superfamily member 6 (Homo sapiens) (UniProt P25445)
Nature of the assay: LTEA_HepaRG_FAS: Life Technologies and Expression Analysis (LTEA) Assay for Fas cell surface death receptor (FAS) using HepaRG (AID 2283447; active = hit-call score of the fitted dose curve at least 0.9, where 1 is the maximum; inactive = score below 0.9). The settings on record: mRNA level, 48 h; actives raise or lower the signal. A digest of the protocol: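 Differentiated human HepaRG cells, pre-cultured 48 h, were exposed in duplicate for 48 h to 8-point half-log concentrations (top 100 uM, 0.5% DMSO) in serum-free induction medium; FAS mRNA measured by qRT-PCR, normalized to ACTB/GAPDH/POLR2A, bidirectional fit versus DMSO.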

Read-out in assay [18]: Cyclin Dependent Kinase Inhibitor 1A (CDKN1A), CDKN1A (gene 1026)
The assay is described as follows: LTEA_HepaRG_CDKN1A: Life Technologies and Expression Analysis (LTEA) Assay for Cyclin Dependent Kinase Inhibitor 1A (CDKN1A) using HepaRG (AID 2283450; active = hit-call score of the fitted dose curve at least 0.9, where 1 is the maximum; inactive = score below 0.9). The following applies: mRNA level, 48 h; actives raise or lower the signal. In a few lines:
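Cryopreserved HepaRG cells were plated and cultured 48 h, then switched to serum-free induction medium. Chemicals (eight half-log concentrations, top 100 uM, 0.5% DMSO) were applied for 48 h. Lysates underwent qRT-PCR for CDKN1A with housekeeping normalization.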

Read-out in assay [19]: Cyclin D2 (CCND2), CCND2 (gene 894)
Nature of the assay: LTEA_HepaRG_CCND2: Life Technologies and Expression Analysis (LTEA) Assay for Cyclin D2 (CCND2) using HepaRG (AID 2283449; active = hit-call score of the fitted dose curve at least 0.9, where 1 is the maximum; inactive = score below 0.9;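 note: CCND2 transcript measured by TaqMan qRT-PCR and normalised to three housekeeping genes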). The following applies: mRNA level, 48 h; actives raise or lower the signal. A digest of the protocol: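 In this HepaRG study, an eight-point concentration series (max 100 uM, 0.5% DMSO) is applied for 48 h. CCND2 mRNA change is derived by qRT-PCR normalised to ACTB, GAPDH and POLR2A.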

Read-out in assay [20]: Fatty acid synthase (Homo sapiens) (UniProt P49327)
The assay is described as follows: LTEA_HepaRG_FASN: Life Technologies and Expression Analysis (LTEA) Assay for Fatty Acid Synthase (FASN) using HepaRG (AID 2283448; active = hit-call score of the fitted dose curve at least 0.9, where 1 is the maximum; inactive = score below 0.9). The following applies: mRNA level, 48 h; actives raise or lower the signal. In a few lines:
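Cells were plated, cultured 48 h, switched to serum-free induction medium, then dosed in duplicate (max 100 uM, half-log dilutions, 0.5% DMSO) for 48 h. RNA was then isolated and FASN quantified by qRT-PCR.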

“And” between values parts separate entries of the source, which are not always exact repeats. Equal entries are not always repeated. Inconclusive results are not listed. Where a structure was tested more than once in an assay, its records may differ in their call. The source made the active and inactive calls. Rule for the calls, unless noted: active = hit-call score of the fitted dose curve at least 0.9, where 1 is the maximum; inconclusive = response in the unintended direction; inactive = score below 0.9.

Sequence of Peroxisome proliferator-activated receptor gamma (Homo sapiens) (P37231 whole entry, looked up, the tested form may be a part): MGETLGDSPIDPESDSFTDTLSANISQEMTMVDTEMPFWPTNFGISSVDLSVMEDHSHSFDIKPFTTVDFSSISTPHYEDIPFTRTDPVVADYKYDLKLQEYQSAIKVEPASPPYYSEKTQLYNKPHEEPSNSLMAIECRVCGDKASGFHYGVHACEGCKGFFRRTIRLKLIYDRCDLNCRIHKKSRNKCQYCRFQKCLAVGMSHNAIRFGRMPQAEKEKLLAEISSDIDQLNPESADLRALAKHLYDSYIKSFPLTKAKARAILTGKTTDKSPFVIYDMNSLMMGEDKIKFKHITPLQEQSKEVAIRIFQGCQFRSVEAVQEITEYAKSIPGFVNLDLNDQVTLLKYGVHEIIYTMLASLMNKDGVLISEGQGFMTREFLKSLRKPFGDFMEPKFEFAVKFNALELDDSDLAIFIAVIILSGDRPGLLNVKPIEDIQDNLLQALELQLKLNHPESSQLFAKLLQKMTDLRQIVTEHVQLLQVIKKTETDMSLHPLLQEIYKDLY
Sequence of Retinoic acid receptor RXR-alpha (Homo sapiens) (P19793 whole entry, looked up): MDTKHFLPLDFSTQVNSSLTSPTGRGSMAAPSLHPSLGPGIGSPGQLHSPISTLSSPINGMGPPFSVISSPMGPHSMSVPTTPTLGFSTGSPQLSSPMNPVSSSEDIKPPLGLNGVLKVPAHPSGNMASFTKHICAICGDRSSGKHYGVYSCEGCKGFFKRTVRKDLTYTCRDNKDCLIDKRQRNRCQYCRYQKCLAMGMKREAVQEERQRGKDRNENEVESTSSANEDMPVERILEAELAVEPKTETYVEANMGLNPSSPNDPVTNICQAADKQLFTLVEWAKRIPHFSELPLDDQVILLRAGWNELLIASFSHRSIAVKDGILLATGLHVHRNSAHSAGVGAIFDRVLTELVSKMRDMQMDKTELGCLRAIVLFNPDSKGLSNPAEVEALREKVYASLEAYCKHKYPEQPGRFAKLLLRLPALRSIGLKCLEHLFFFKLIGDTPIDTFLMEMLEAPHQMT
Sequence of Bile acid receptor (Homo sapiens) (Q96RI1 whole entry, looked up): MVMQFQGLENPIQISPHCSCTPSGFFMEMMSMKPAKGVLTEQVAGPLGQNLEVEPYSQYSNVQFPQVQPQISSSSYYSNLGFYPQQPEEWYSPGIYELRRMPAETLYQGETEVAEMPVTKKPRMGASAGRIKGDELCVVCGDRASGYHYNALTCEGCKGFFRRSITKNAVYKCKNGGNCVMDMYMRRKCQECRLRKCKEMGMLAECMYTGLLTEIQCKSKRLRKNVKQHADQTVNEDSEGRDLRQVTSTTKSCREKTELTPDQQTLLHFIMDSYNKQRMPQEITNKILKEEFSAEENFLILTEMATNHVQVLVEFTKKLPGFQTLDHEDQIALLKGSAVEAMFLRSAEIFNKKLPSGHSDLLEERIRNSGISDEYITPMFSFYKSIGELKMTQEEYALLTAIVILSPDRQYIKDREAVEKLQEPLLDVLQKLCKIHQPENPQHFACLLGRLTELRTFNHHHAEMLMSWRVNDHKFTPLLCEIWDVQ
Sequence of Fatty acid synthase (Homo sapiens) (P49327 whole entry, looked up): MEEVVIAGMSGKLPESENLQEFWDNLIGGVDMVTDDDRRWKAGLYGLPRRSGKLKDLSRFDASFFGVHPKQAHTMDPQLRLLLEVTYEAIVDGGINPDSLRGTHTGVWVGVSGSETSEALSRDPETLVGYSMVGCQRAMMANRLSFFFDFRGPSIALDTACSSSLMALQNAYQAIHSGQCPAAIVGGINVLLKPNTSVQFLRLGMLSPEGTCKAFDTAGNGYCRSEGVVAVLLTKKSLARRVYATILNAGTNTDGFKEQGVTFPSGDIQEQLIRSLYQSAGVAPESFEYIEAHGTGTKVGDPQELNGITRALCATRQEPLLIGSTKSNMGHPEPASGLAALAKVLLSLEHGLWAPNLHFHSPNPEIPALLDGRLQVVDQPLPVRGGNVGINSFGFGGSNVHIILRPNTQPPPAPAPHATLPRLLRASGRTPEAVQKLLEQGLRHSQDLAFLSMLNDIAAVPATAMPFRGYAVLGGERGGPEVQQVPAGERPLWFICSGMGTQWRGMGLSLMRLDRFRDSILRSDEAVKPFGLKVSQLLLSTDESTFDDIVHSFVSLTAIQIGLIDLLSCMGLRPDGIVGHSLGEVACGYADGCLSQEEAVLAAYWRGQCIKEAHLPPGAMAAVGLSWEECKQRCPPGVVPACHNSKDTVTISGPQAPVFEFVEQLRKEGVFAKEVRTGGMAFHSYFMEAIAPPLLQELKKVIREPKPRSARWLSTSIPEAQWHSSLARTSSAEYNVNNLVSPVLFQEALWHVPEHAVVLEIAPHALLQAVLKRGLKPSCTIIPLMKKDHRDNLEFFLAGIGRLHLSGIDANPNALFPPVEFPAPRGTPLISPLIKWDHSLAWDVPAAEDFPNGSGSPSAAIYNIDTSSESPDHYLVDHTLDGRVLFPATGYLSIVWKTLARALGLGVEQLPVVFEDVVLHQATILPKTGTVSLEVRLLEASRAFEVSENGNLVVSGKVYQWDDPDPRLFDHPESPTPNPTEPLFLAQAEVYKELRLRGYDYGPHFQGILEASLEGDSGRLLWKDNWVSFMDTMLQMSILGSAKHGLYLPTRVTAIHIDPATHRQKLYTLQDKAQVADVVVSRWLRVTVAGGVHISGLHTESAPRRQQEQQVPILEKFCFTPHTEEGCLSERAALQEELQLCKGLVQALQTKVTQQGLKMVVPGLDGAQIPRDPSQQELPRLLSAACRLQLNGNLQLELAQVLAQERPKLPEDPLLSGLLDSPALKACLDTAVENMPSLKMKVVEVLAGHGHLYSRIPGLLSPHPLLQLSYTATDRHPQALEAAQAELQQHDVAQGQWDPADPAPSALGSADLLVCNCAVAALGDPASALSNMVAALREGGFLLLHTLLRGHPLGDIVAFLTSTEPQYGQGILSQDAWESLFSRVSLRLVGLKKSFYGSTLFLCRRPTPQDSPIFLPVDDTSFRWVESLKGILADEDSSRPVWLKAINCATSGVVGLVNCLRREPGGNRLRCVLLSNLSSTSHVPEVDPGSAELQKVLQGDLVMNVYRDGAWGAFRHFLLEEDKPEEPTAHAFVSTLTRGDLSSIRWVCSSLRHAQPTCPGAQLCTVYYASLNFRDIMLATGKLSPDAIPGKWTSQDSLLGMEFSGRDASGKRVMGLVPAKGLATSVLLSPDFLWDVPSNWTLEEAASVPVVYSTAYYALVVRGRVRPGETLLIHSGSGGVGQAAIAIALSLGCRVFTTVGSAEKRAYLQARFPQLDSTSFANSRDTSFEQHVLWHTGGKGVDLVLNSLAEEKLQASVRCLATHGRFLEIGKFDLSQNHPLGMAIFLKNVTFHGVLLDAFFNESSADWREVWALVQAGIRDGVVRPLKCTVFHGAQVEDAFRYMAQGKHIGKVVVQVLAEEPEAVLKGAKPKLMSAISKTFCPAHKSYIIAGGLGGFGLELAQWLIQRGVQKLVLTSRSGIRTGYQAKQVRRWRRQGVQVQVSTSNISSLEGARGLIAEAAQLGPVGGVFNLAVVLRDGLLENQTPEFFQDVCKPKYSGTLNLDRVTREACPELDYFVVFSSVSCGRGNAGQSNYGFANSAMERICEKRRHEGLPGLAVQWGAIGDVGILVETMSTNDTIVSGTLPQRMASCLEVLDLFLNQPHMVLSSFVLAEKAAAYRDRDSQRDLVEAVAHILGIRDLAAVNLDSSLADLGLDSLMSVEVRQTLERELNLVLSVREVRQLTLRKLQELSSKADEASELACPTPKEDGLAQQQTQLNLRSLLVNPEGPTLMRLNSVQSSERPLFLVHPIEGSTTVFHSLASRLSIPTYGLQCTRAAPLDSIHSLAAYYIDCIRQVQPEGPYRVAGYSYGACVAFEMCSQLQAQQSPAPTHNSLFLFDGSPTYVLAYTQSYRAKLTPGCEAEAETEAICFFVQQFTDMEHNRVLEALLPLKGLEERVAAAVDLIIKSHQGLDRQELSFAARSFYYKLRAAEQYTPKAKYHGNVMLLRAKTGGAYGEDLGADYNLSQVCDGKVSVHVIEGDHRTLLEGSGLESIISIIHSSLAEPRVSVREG

As for `Nc1cccc2c(N)cccc12`, the compound was called inactive in assay [1], in [2], in assay [3], in [4], in [5] and in [6]. Besides, the compound was called inactive in assay [8], in [10], in assay [11], in assay [14], in assay [15] and in [17]. For the same compound, the compound was called inactive in [18]. The AC50 in assay [7] was 5 µM (active); in [9], 1.78 µM (active); in assay [12], 5 µM (active); in [13] it was 2.73 µM (active); in assay [16], 2.44 µM (active).

As to `c1ccc2cc3c(ccc4ccccc43)cc2c1`, the outcome in assay [1], in [2], in assay [3], in assay [4], in assay [5] and in [6] was inactive. Moreover, the call in [8], in assay [16], in assay [17], in assay [19] and in assay [18] was inactive. For the same compound, the AC50 is 79.7 µM (active) in [4] and 6.08 µM (active) in assay [9].

With `CC(C)(C)c1cc(C(C)(C)C)c(O)c(C(C)(C)C)c1`, the AC50 in assay [1] is 81.1 µM (active); in assay [2], 92.6 µM (active); in [3], 84.3 µM (active) and 77.2 µM (active); in assay [4], 85 µM (active). For the same compound, the result in [5], in [6], in assay [17], in assay [19] and in assay [18] was inactive.

On to `CCC(=C(c1ccc(O)cc1)c1ccc(OCCN(C)C)cc1)c1ccccc1`, for which the AC50 in assay [1] is 7.35 µM (active) and 7.42 µM (active) and 7.26 µM (active); in assay [2], 7.46 µM (active) and 7.54 µM (active) and 7.53 µM (active). Moreover, the compound was called inactive in [1], in assay [2], in assay [4], in [5], in assay [6] and in assay [7]. Moreover, the compound was called inactive in assay [8], in assay [9], in assay [10], in [11], in assay [12] and in assay [13]. In addition, the compound was called inactive in assay [16], in assay [17], in [20], in [19] and in assay [18].

Take `CC(O)CO` (centres undefined): the compound was called inactive in assay [1], in assay [2], in assay [3], in [5], in assay [6] and in [17]. Moreover, the result in assay [19] and in assay [18] was inactive.

In the case of `Oc1cccc(O)c1`, the call in assay [1], in assay [2], in [3], in [4], in assay [5] and in assay [6] was inactive. The compound was classed as inactive in [7], in assay [8], in assay [9], in assay [11], in [12] and in assay [13]. Further, the call in assay [14], in assay [15], in assay [16], in [17] and in assay [18] was inactive.

One may read the AC50 as the midpoint of the concentration-response curve, whichever way the signal moves.
